According to PubChem BioAssay (Tox21):
Records with an inconclusive call do not appear. Where a call stands in place of a potency, no number is given. Unmarked numbers belong to inactive results. Calls of active or inactive are those of the source. Calls come from the whole dose curve; as a rule, active = well fitted curve in the direction sought with a large enough effect in the repeat runs; inconclusive = weak or mixed curves; inactive = no such curve, though single readings can be large; an effect the other way counts as inactive or inconclusive.

Experiments:
[1] = qHTS assay to identify small molecule agonists of the RXR signaling pathway - cell viability counter screen (AID 1159529); note: nearly all actives have a fitted effect of over 50% in size; note: potency is the fitted concentration of half-maximal effect;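 for activity change, negative = cytotoxicity: HEK 293T cells carrying an RXR-alpha UAS beta-lactamase reporter; series mostly up to about 77 µM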
Summary of the method: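 RXR-alpha-UAS-bla HEK 293T cells in medium with 2% charcoal-stripped FBS were preincubated 5 hr, then exposed to compounds for 16 hr at 37 C. Viability was read as CellTiter-Glo luminescence after 30 min at room temperature.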

[2] = qHTS assay to identify small molecule agonists of the retinoic acid receptor (RAR) signaling pathway (AID 1159553); note: potency is the fitted concentration of half-maximal effect
Summary of the method: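 6 hr compound exposure (DMSO vehicle) of overnight-plated C3RL4 RARE-luc cells at 37 C; luminescence quantified after 30 min RT with luciferase reagent.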

[3] = qHTS assay to identify small molecule antagonists of the retinoid acid receptor (RAR) signaling pathway - cell viability counter screen (AID 1159551); note: nearly all actives have a fitted effect of over 35% in size; note: potency is the fitted concentration of half-maximal effect
Summary of the method: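 Measured by luminescent ATP detection, viability reflects C3RL4 cells treated 6 h at 37 C with test chemicals in the presence of 1 uM (final) retinol.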

[4] = qHTS assay to identify small molecule antagonists of the retinoic acid receptor (RAR) signaling pathway (AID 1159552; note: nearly all actives have a fitted effect of over 50% in size; note: potency is the fitted concentration of half-maximal effect)
Summary of the method: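 RARE-luc C3RL4 cells; cpds + 1 uM (final) retinol, 6 hr, 37 C/5% CO2; luciferase reagent, 30 min RT, luminescence readout. Inhibitors of retinol-driven signal scored.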

[5] = qHTS assay to identify small molecule antagonists of the estrogen related receptor (ERR) signaling pathway - cell viability counter screen (AID 1224818);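 note: series mostly up to about 46 µM; viability measured after 17.5 h of compound exposure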
Summary of the method: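 Compounds dissolved in DMSO were applied to ERR cells seeded at 2,000 per well 6 h earlier. Cell viability followed 17.5 h later via 30-min CellTiter-Fluor fluorescence.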

With CC(=O)[O][Al] the Potency [1] was “inactive” and the Potency [2] was “inactive”.

In the case of Cc1ccc(C(=O)Oc2ccc(C(O)CNC(C)(C)C)cc2OC(=O)c2ccc(C)cc2)cc1 (stereo not drawn), the Potency [1] was 19 µM (active) and the Potency [2] was “inactive”.

Molecule O=C(O)CNCC(=O)O has an activity change, negative = cytotoxicity [3] of -1.04% [at 8.39 µM].

In the case of CNCCCCOc1ccccc1Cc1ccccc1, the Potency [3] was “inactive”.

With Nc1ccc(N)c2c1C(=O)c1ccccc1C2=O the Potency [3] was 30.6 µM (active).

In the case of O=C1CCCCCCCCCCCC(=O)OCCO1, the Potency [3] was “inactive”.

For CCCCO, the Potency [3] was “inactive”.

With Clc1ccc2c(c1)CCc1cccnc1C2=C1CCNCC1 the Potency [3] was “inactive”.

For CN(C)c1ccc(C(c2ccccc2)c2ccc(N(C)C)cc2)cc1, the Potency [3] was “inactive”.

With C[C@@H]1C[C@H]2O[C@@]3(O[C@@H]2C(C)(C)O)[C@H](O)[C@@]2(C)[C@@H]4CC[C@H]5C(C)(C)[C@@H](O[C@@H]6OC[C@@H](O)[C@H](O)[C@H]6O)CC[C@@]56C[C@@]46CC[C@]2(C)[C@@H]13 the Potency [3] was “inactive”.

In the case of CN(Cc1ccc(C(C)(C)C)cc1)Cc1cccc2ccccc12, the Potency [1] was 10.7 µM (active), the Potency [4] was “inactive” and the Potency [2] was “inactive”.

For Clc1ccc(Cn2c(CN3CCCC3)nc3ccccc32)cc1, the Potency [1] was “inactive”, the Potency [3] was “inactive” and the Potency [2] was “inactive”. For the same molecule, the outcome [5] was “inactive”.

For CC(C)Cc1ccc(C(C)C(=O)OCc2ccccn2)cc1 (stereo not drawn), the Potency [3] was “inactive”.

In the case of CCN(CC)c1ccc2c(-c3ccccc3C(=O)O)c3ccc(=[N+](CC)CC)cc-3oc2c1, the Potency [3] was 19.3 µM (active).

In the case of O=S(c1cc(Cl)cc(Cl)c1O)c1cc(Cl)cc(Cl)c1O, the Potency [1] was “inactive”, the Potency [3] was “inactive” and the Potency [2] was “inactive”.

In the case of C[C@H]1C[C@H]2[C@@H]3CCC4=CC(=O)C=C[C@]4(C)[C@@]3(Cl)[C@@H](O)C[C@]2(C)[C@@]1(O)C(=O)CO, the Potency [3] was “inactive”.

In the case of CCc1cc(C2=C(C(=O)O)N(c3ccccc3C(F)(F)F)S(=O)(=O)c3ccccc32)cc2c1OCO2, the Potency [3] was “inactive”.

In the case of COC(=O)C1=C(C)NC(COC(N)=O)=C(C(=O)OC(C)C)C1c1cccc(Cl)c1Cl (stereo not drawn), the Potency [3] was “inactive”.

With CCCCC(=O)OCC(=O)[C@H]1[C@H](C)C[C@H]2[C@@H]3C[C@H](F)C4=CC(=O)C=C[C@]4(C)[C@@]3(F)[C@@H](O)C[C@@]21C the Potency [3] was “inactive”.

With CCN(CC)CCNC(=O)c1cc(Br)c(N)cc1OC the Potency [3] was “inactive”.

With C=C1C(=C/C=C2\CCC[C@]3(C)[C@@H]([C@H](C)/C=C/[C@@H](O)C4CC4)CC[C@@H]23)C[C@@H](O)C[C@@H]1O the Potency [3] was “inactive” and the Potency [4] was “inactive”.

In the case of CC(C)OC(=O)C(C)N(C(=O)c1ccccc1)c1ccc(F)c(Cl)c1 (stereo not drawn), the Potency [3] was “inactive”, the Potency [4] was “inactive” and the Potency [2] was “inactive”.

For COc1cc(Cl)ccc1Oc1ccc(Cl)cc1Cl, the Potency [3] was “inactive” and the Potency [4] was “inactive”.

With C/C=C/C(=O)CC the activity change, negative = cytotoxicity [3] was -1.29% [at 19 µM] and the activity, negative = inhibition [4] was 130% [at 19 µM].

With C#C[C@]1(O)CC[C@H]2[C@@H]3CCc4cc(OC5CCCC5)ccc4[C@H]3CC[C@@]21C the Potency [3] was “inactive”, the Potency [4] was “inactive” and the Potency [2] was “inactive”.

For CCOC(=O)NCCOc1ccc(Oc2ccccc2)cc1, the Potency [3] was “inactive”.

For O=C(NCCO[N+](=O)[O-])c1cccnc1, the Potency [3] was “inactive”.

With CCC(C)(C)CC the Potency [3] was “inactive” and the Potency [4] was “inactive”.

With O=C(NCC1CN(c2ccc(N3CCOCC3=O)cc2)C(=O)O1)c1ccc(Cl)s1 (stereo not drawn) the Potency [3] was “inactive”, the Potency [4] was “inactive” and the Potency [2] was “inactive”.

In the case of CC(C)(C)Cl, the Potency [3] was “inactive”, the Potency [4] was “inactive” and the Potency [2] was “inactive”.

With CC1=CCCC(C)(C)C12CCC(C)O2 (stereo not drawn) the Potency [3] was “inactive”.

For CCC(Cl)CCC(Cl)C(Cl)CC(Cl)C(Cl)C(Cl)CCl (stereo not drawn), the Potency [3] was “inactive” and the Potency [4] was “inactive”.

In the case of ClCCOCCOCCCl, the Potency [3] was “inactive”, the Potency [4] was “inactive” and the Potency [2] was “inactive”.

For C[N+]1(CC2COC(c3ccccc3)(C3CCCCC3)O2)CCCCC1 (stereo not drawn), the Potency [3] was “inactive”.

With CO[C@@H]1[C@H](OC(=O)/C=C/C=C/C=C/C=C/C(=O)O)CC[C@]2(CO2)[C@H]1[C@@]1(C)O[C@@H]1CC=C(C)C the Potency [3] was “inactive”.

In the case of CCOC(=O)Cc1cccc2ccccc12, the Potency [3] was “inactive”, the Potency [4] was “inactive” and the Potency [2] was “inactive”.

In the case of CCO[Si](CCCCl)(OCC)OCC, the Potency [3] was “inactive”, the Potency [4] was “inactive” and the Potency [2] was “inactive”.

In the case of c1ccc(CNCCNCc2ccccc2)cc1, the Potency [3] was “inactive”, the Potency [4] was “inactive” and the Potency [2] was “inactive”.

With Cc1oc2c(NC(=O)c3c(Cl)cccc3Cl)cccc2c1C(C)(C)O the Potency [3] was “inactive”, the Potency [4] was “inactive” and the Potency [2] was “inactive”.

For CC(C)=CCC/C(C)=C/CC/C(C)=C/CO, the Potency [3] was “inactive”, the Potency [4] was 68.6 µM (active) and the Potency [2] was “inactive”.

In the case of CC1=CC[C@H](C(C)C)C=C1, the Potency [3] was “inactive”.

In the case of CCCCCCCCCCCCN1CCCCCC1=O, the Potency [3] was “inactive”, the Potency [4] was “inactive” and the Potency [2] was “inactive”.

In the case of COc1cc2nc(Cl)nc(N)c2cc1OC, the Potency [3] was “inactive”, the Potency [4] was “inactive” and the Potency [2] was “inactive”.

For CN(C)CCN(Cc1ccc(Cl)cc1)c1ccccn1, the Potency [3] was “inactive”, the Potency [4] was “inactive” and the Potency [2] was “inactive”.

For O=C1CCC(=O)O1, the Potency [3] was “inactive”, the Potency [4] was “inactive” and the Potency [2] was “inactive”.

For NCc1ccccc1Sc1ccccc1CO, the Potency [3] was “inactive”, the Potency [4] was “inactive” and the Potency [2] was “inactive”.

For O=C(O)CC(=O)C(=O)O, the Potency [3] was “inactive”, the Potency [4] was “inactive” and the Potency [2] was “inactive”.

For CCN(CC)c1ccc(C(=C2C=CC(=[N+](CC)CC)C=C2)c2cc(S(=O)(=O)O)ccc2S(=O)(=O)[O-])cc1, the Potency [3] was 15 µM (active) and the Potency [4] was 11.9 µM (active).

In the case of CN(C)c1ccc(/C=C/c2ccc([N+](=O)[O-])cc2)cc1, the activity change, negative = cytotoxicity [3] was -0.286% [at 8.39 µM], the activity, negative = inhibition [4] was 84.6% [at 8.39 µM] and the Potency [2] was 0.219 µM (active).

With CCOc1ccc(N=Nc2ccc(/C=C/c3ccc(N=Nc4ccc(OCC)cc4)cc3S(=O)(=O)O)c(S(=O)(=O)O)c2)cc1 the Potency [3] was “inactive”, the Potency [4] was “inactive” and the Potency [2] was “inactive”.

With CCN(CC)CCOC(=O)C(Cc1cccc2ccccc12)CC1CCCO1 (stereo not drawn) the Potency [3] was “inactive”, the Potency [4] was “inactive” and the Potency [2] was “inactive”.

With O=C(OCCCCCCOC(=O)c1ccccc1)c1ccccc1 the Potency [3] was “inactive” and the Potency [4] was “inactive”.

In the case of CCCCC, the Potency [3] was “inactive”, the Potency [4] was “inactive” and the Potency [2] was “inactive”.

For OCCN1CCN(CCCN2c3ccccc3C=Cc3ccccc32)CC1, the Potency [3] was “inactive”, the Potency [4] was “inactive” and the Potency [2] was “inactive”.

With O[C@@H](COc1cccc2ncccc12)CN1CCN(C2c3ccccc3[C@@H]3[C@H](c4ccccc42)C3(F)F)CC1 (stereo partly drawn) the Potency [3] was “inactive”.
